MEKK2wt PB1 HTS = modulators of MEK5 binding to wildtype MEKK2, primary screen, biochemical, multiplex bead flow cytometry, Alexa488-MEK5 | Mitogen-activated protein kinase kinase kinase 2 (Homo sapiens), Q9Y2U5 | Alexa488-MEK5 binding to MEKK2 WT; actives lie on both sides | binding response (% of control), % at 10 µM | actives 1.1% (n = 290,000) | AID 1531, 2009; in the data active = binding response below about 67% or above about 130%
MEKK3 PB1 HTS = modulators of MEKK3-MEK5 PB1 binding, primary screen, biochemical, wildtype MEKK3, multiplex bead flow cytometry, Alexa488-MEK5 | actives 1.4% (n = 290,000) | bead-based flow cytometry, Alexa488-MEK5 binding to MEKK3; actives lie on both sides; 0 = blocked by unlabeled MEK5, 100 = vehicle | binding response (% of control), % at 10 µM | Mitogen-activated protein kinase kinase kinase 3 (Homo sapiens), Q99759;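 active = binding response more than 3 SD above or below the average of its plate-row segment, actives on both sides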;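 also: Alexa488 bead fluorescence after subtracting the streptavidin-only scavenger bead signal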
MEKK2 mut-MEK5 = MEK5 binding signal on mutant MEKK2 PB1, primary screen, biochemical, multiplex bead flow cytometry, Alexa488-MEK5. Alexa488-MEK5 binding to MEKK2 mutant. percent response, % at 10 µM. actives 0.35% (n = 290,000). AID 1530, 2009; in the data active = percent response above about 24%, passing the limit was not always enough
GRK2 inh = compounds blocking aptamer binding on GRK2 – biochemical, human GRK2, bead flow cytometry, HTS, primary screen; FAM-aptamer displacement from GRK2; inhibition of aptamer binding, % at 10 µM; actives 0.59% (n = 330,000);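 active = inhibition of aptamer binding above 40%, roughly 3 SD of noise, on plates passing a quality check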;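 also: median bead fluorescence of bound FAM aptamer so fluorescent compounds give negative values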
Target sequence (P25098 whole entry, looked up): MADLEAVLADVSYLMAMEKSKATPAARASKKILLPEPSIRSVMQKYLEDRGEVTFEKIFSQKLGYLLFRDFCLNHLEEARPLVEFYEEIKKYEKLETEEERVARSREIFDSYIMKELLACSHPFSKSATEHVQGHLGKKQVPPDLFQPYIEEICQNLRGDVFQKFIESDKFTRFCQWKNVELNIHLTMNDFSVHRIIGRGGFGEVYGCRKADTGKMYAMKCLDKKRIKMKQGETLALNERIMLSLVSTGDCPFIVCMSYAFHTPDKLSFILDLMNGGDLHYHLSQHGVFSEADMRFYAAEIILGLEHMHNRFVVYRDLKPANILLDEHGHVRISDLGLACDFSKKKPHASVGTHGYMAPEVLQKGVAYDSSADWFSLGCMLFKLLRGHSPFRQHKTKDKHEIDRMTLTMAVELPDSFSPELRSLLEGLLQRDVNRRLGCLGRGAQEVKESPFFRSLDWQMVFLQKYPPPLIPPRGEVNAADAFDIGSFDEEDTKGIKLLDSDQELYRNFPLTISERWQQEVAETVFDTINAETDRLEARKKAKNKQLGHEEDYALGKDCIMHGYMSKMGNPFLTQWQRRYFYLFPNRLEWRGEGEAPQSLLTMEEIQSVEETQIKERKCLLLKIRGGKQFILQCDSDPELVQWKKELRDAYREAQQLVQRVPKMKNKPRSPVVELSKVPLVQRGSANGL
MEKK2wt confirm = modulators of MEK5 binding to wildtype MEKK2, confirmation, biochemical, single concentration, multiplex bead flow cytometry; binding response (% of control), % at 10 µM; actives 2.4% (n = 5,900); shares compounds with MEKK3 PB1 HTS; Alexa488-MEK5 binding to MEKK2 WT; actives lie on both sides; AID 1892, 2009; in the data active = binding response below about 16% or above about 210%; inactive = in between
MEKK2mut-MEK5 = mutant MEKK2 PB1-MEK5 binding signal retest – biochemical, single concentration, multiplex bead flow cytometry, confirmation | actives 2% (n = 5,900) | shares compounds with MEKK3 PB1 HTS | percent response, % at 10 µM | AID 1893, 2009 | Alexa488-MEK5 binding to MEKK2 mutant; in the data active = percent response mostly above about 71%, no sharp cut-off; inactive = mostly below about 38%;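 also: higher means compound restores mutant binding toward wildtype level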
MEKK3 confirm = MEKK3 wild-type PB1 binding to MEK5, inhibitors, confirmation, biochemical, bead multiplex flow cytometry, single concentration, wildtype | binding response (% of control), % at 10 µM | actives 1.8% (n = 5,900) | shares compounds with MEKK3 PB1 HTS | Alexa488-MEK5 binding to MEKK3; stronger effect = lower value;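 active = binding response below 72% of control, or above a set upper limit, though filed actives all read lower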
GRK2 inh confirm = GRK2 aptamer-displacing inhibitors, retest, confirmation, biochemical, cherry pick 1, bead flow cytometry; shares compounds with GRK2 inh; actives 4% (n = 2,000); aptamer displacement, % at 10 µM; AID 504451, 2011; bead-bound GRK2, FAM-aptamer displacement;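 active = aptamer displacement above 40%, near three times the noise of non-fluorescent compounds, on plates passing quality checks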;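 also: negative values mostly reflect intrinsic compound fluorescence rather than true enhancement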
Aptamer quench 1 = quenches fluorescent RNA aptamer, GRK2 hit artifact | 110 tested, under 10 active | Fluorescent RNA aptamer beads, quenching, flow cytometry; stronger effect = higher value | fluorescence change (kMESF span), kMESF (concentration not given with the values) | shares compounds with GRK2 inh | AID 504521;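 active = compounds whose bead fluorescence drops by more than 37 kMESF across the dose range, marking them as dye quenchers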
FAM quench CP1 = quenches fluorescent RNA aptamer, GRK2 hit artifact; fluorescence response (% of DMSO), % at 10 µM; shares compounds with GRK2 inh; Carboxyfluorescein RNA aptamer on beads, flow cytometry quenching; stronger effect = lower value; 2,000 tested, under 10 active;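 active = compounds that quench the bead-bound fluorescent RNA probe, cutting fluorescence to under half of the solvent control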;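 also: counterscreen run without GRK2 so only probe quenching by compound is measured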
Of the large screens only hits and unclear results are named; the others gave an inactive call (follow-up assays come after a bar, where shown); [ ] = dose if it differs, or a comment. Only some compounds are listed: those with a hit (about 2.5% of all), similar ones and a draw of the others.

Cc1oc(/C=N/NC(=O)CC2(C)OCCO2)cc1Br	MEKK3 PB1 HTS 132 | MEKK2wt confirm inactive | MEKK2mut-MEK5 inactive | MEKK3 confirm inactive | GRK2 inh confirm inactive | FAM quench CP1 inactive
C=C(C)C(=O)Nc1cccc(C2=NOC3(C2)C[C@@H](C(N)=O)N(C(=O)/C=C/C=C/C)C3)c1 (stereo partly drawn)	MEKK3 PB1 HTS 68[inhibitor], GRK2 inh 92 | MEKK2wt confirm inactive | MEKK2mut-MEK5 inactive | MEKK3 confirm inactive | GRK2 inh confirm 83 | Aptamer quench 1 inactive | FAM quench CP1 inactive
Fc1ccccc1CN1CCCN(C(=S)Nc2cccc(Cl)c2)C1	none
Cc1cc(C(F)(F)F)nn1Cc1ccc(C(=O)NCc2ccco2)o1	none
O=C(CN(c1cccc([N+](=O)[O-])c1)S(=O)(=O)c1ccccc1)NCc1ccccc1	none
Cc1ccc(CNC(=O)c2cc(C)nn2-c2ccccc2)cc1	none
Cc1cnnn1-c1ccc(C(=O)CCl)cc1	MEKK2wt PB1 HTS 148, GRK2 inh 56 | MEKK2wt confirm inactive | MEKK2mut-MEK5 inactive | MEKK3 confirm inactive | GRK2 inh confirm inactive | FAM quench CP1 inactive
CC(Oc1ccccc1)C(=O)N1CCN(c2ccc(N3CCOCC3)nn2)CC1 (stereo not drawn)	none (no result: MEKK2wt PB1 HTS, MEKK3 PB1 HTS, MEKK2 mut-MEK5) | GRK2 inh confirm inactive | FAM quench CP1 inactive
COCCN(C(=O)CSc1nncn1-c1ccccc1)c1c(N)n(Cc2ccccc2)c(=O)[nH]c1=O	none
CCc1ccc(OCC(=O)NC(=S)Nc2ccc(C(C)=O)cc2)c(Br)c1	none (no result: MEKK2wt PB1 HTS, MEKK3 PB1 HTS, MEKK2 mut-MEK5)
O=c1c2ccccc2nnn1CCO	none
CCN1/C(=C/c2ccc3cccc(C)c3[n+]2CC)Sc2ccccc21	MEKK2wt PB1 HTS 40[inhibitor], GRK2 inh 91 | MEKK2wt confirm inactive | MEKK2mut-MEK5 inactive | MEKK3 confirm inactive | GRK2 inh confirm 69 | Aptamer quench 1 inactive | FAM quench CP1 inactive
O=C(CCS(=O)(=O)c1ccccc1)Nc1ccc2c(c1)C(=O)NC2=O	none
O=C(CN1CCSC1=O)N1CCN(S(=O)(=O)c2ccccc2)CC1	none (no result: MEKK2wt PB1 HTS, MEKK3 PB1 HTS, MEKK2 mut-MEK5)
COc1ccc(/C=C2\SC(=S)N(N3C(=O)CCC3=O)C2=O)cc1O	none | GRK2 inh confirm inactive | FAM quench CP1 inactive
Cc1nc(N)sc1-c1csc(Nc2ncccn2)n1	MEKK3 PB1 HTS 35.0[inhibitor] (no result: GRK2 inh) | MEKK2wt confirm inactive | MEKK2mut-MEK5 inactive | MEKK3 confirm 43.0
Cc1cc2cc(CNC(=O)c3ccc(Br)o3)ccc2n1C	MEKK2wt PB1 HTS 45[inhibitor], MEKK3 PB1 HTS 66[inhibitor], GRK2 inh 73 | MEKK2wt confirm inactive | MEKK2mut-MEK5 inactive | MEKK3 confirm inactive | GRK2 inh confirm inactive | FAM quench CP1 inactive
CCN(CC)CCN1C(=O)c2oc3ccc(F)cc3c(=O)c2C1c1ccncc1 (stereo not drawn)	none
Cc1ccc(-c2cccc(C3CC=CC4C3C(=O)N(Cc3ccccc3)C4c3cc(C)ccc3F)c2)cc1 (stereo not drawn)	none | GRK2 inh confirm inactive | FAM quench CP1 inactive
C=CCN1C(=O)/C(=C/c2ccc(-c3ccc(F)cc3)o2)SC1=S	MEKK2wt PB1 HTS 18[inhibitor], MEKK3 PB1 HTS 49[inhibitor], GRK2 inh 43 | MEKK2wt confirm inactive | MEKK2mut-MEK5 inactive | MEKK3 confirm 62 | GRK2 inh confirm inactive | FAM quench CP1 inactive
CCN1/C(=C/C(C)=C/c2sc3ccccc3[n+]2CC)Sc2ccccc21	MEKK2wt PB1 HTS 1.0[inhibitor], MEKK3 PB1 HTS 25[inhibitor], GRK2 inh 100 | MEKK2wt confirm 2.0[inhibitor] | MEKK2mut-MEK5 inactive | MEKK3 confirm 44 | GRK2 inh confirm 99 | Aptamer quench 1 inactive | FAM quench CP1 inactive
Cc1ccc(N(CC(=O)Nc2ccccc2-c2ccccc2)S(=O)(=O)c2ccccc2)c(C)c1	none | GRK2 inh confirm inactive | FAM quench CP1 inactive
Cc1ccc2nc(/C(C#N)=C\c3ccc([N+](=O)[O-])o3)[nH]c2c1	MEKK3 PB1 HTS 70[inhibitor] | MEKK2wt confirm inactive | MEKK2mut-MEK5 inactive | MEKK3 confirm inactive | GRK2 inh confirm inactive | FAM quench CP1 inactive
O=C(Nc1ccccc1N1CCCC1)c1ccco1	none
O=C(COC(=O)c1ccc(Br)o1)Nc1ccc(Br)cc1	none (no result: MEKK2wt PB1 HTS, MEKK3 PB1 HTS, MEKK2 mut-MEK5)
CC(C)(CS(=O)(=O)[O-])NC(=O)CC[N+](C)(C)CCO	MEKK3 PB1 HTS 65[inhibitor], GRK2 inh 99 | MEKK2wt confirm inactive | MEKK2mut-MEK5 inactive | MEKK3 confirm inactive | GRK2 inh confirm 96 | Aptamer quench 1 inactive | FAM quench CP1 inactive
Cc1nc(CN2CCOCC2)cc(=O)[nH]1	MEKK2wt PB1 HTS 2.0[inhibitor], MEKK3 PB1 HTS 2.0[inhibitor], GRK2 inh 48 | MEKK2wt confirm inactive | MEKK2mut-MEK5 inactive | MEKK3 confirm inactive | GRK2 inh confirm inactive | FAM quench CP1 inactive
CCC(CO)[n+]1c(C)cc(/C=C2\Sc3ccccc3N2Cc2ccccc2)cc1C (stereo not drawn)	MEKK2wt PB1 HTS 63[inhibitor], GRK2 inh 71 | MEKK2wt confirm inactive | MEKK2mut-MEK5 inactive | MEKK3 confirm inactive | GRK2 inh confirm inactive | FAM quench CP1 inactive
O=C(C[n+]1cc(Br)cc2ccccc21)c1ccccc1	MEKK2wt PB1 HTS 66[inhibitor], GRK2 inh 45 | MEKK2wt confirm inactive | MEKK2mut-MEK5 inactive | MEKK3 confirm 70 | GRK2 inh confirm inactive | FAM quench CP1 inactive
CCOc1ccccc1C(=O)N[C@H](C(=O)Nc1nc2c(s1)CCCC2)C(C)C	MEKK3 PB1 HTS 137, GRK2 inh 43 | MEKK2wt confirm inactive | MEKK2mut-MEK5 inactive | MEKK3 confirm inactive | GRK2 inh confirm inactive | FAM quench CP1 inactive
